# Counter-ions that a name gives are not always drawn.
# How the values were obtained:
# Assay in all cases: thermal shift delta Tm vs DMSO control; higher = stronger stabilization (binding)
# Settings in all cases: 12.5 µM; protein concentration 2 µM
# LOC_OS01G57100-cb003 = system: LOC_OS01G57100-cb003
# Method in brief: (§1)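 Thermal shift values come from differential scanning fluorimetry on purified rice kinase domains made in E. coli, with melting temperatures obtained from Boltzmann fits. Samples of 19.5 μl held 2 μM kinase, 100 mM potassium phosphate pH 7.5, 150 mM NaCl, 10% glycerol, 5 × SYPRO Orange and compound in DMSO, and were heated from 25°C to 95°C at 0.05°C/s. Each shift is a triplicate mean relative to the DMSO-only protein sample.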
# LOC_OS01G60330-cb001 = system: LOC_OS01G60330-cb001
# Method in brief: as §1
# LOC_OS01G60700-cb002 = system: LOC_OS01G60700-cb002
# Method in brief: as §1
# LOC_OS01G63280-cb003 = system: LOC_OS01G63280-cb003
# Method in brief: as §1
# LOC_OS01G67340-cb003 = system: LOC_OS01G67340-cb003
# Method in brief: as §1
# LOC_OS01G70970-cb002 = system: LOC_OS01G70970-cb002
# Method in brief: as §1
# LOC_OS02G07810-cb001 = system: LOC_OS02G07810-cb001
# Method in brief: as §1
# LOC_OS02G08530-cb003 = system: LOC_OS02G08530-cb003
# Method in brief: as §1
# LOC_OS02G14120-cb001 = system: LOC_OS02G14120-cb001
# Method in brief: as §1
# LOC_OS02G17970-cb001 = system: LOC_OS02G17970-cb001
# Method in brief: as §1
# LOC_OS02G45750-cb003 = system: LOC_OS02G45750-cb003
# Method in brief: as §1
# LOC_OS02G54510-cb004 = system: LOC_OS02G54510-cb004
# Method in brief: as §1
# LOC_OS03G04050-cb001 = system: LOC_OS03G04050-cb001
# Method in brief: as §1
# LOC_OS03G12390-cb001 = system: LOC_OS03G12390-cb001
# Method in brief: as §1
# LOC_OS03G27990-cb004 = system: LOC_OS03G27990-cb004
# Method in brief: as §1
# LOC_OS03G50450-cb001 = system: LOC_OS03G50450-cb001
# Method in brief: as §1
# LOC_OS03G50810-cb003 = system: LOC_OS03G50810-cb003
# Method in brief: as §1
# LOC_OS04G35114-cb001 = system: LOC_OS04G35114-cb001
# Method in brief: as §1
# LOC_OS04G38480-cb003 = system: T1, LOC_OS04G38480-cb003
# T1 sequence (whole entry): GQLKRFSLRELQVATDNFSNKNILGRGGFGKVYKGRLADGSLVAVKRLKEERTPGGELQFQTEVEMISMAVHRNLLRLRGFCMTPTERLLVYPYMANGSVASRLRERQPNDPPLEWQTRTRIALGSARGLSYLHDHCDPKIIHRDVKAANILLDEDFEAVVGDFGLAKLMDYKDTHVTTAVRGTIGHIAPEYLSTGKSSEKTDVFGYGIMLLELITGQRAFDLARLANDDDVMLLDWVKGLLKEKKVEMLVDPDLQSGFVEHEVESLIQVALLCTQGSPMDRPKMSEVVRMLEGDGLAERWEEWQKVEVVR
# Method in brief: as §1
# LOC_OS04G41100-cb001 = system: T2, LOC_OS04G41100-cb001
# T2 sequence (whole entry): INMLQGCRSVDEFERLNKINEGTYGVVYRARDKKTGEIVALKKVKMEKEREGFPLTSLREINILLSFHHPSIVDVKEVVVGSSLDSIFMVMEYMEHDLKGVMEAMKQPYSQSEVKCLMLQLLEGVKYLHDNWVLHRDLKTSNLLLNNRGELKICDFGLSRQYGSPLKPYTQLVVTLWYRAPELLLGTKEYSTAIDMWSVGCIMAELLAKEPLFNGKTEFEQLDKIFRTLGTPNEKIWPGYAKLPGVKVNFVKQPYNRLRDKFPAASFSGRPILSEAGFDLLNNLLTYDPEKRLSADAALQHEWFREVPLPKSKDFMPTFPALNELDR
# Method in brief: as §1
# 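Also: purified Escherichia coli-expressed rice kinase domain construct.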
Structure (SMILES),thermal shift delta Tm (LOC_OS01G57100-cb003),thermal shift delta Tm (LOC_OS01G60330-cb001),thermal shift delta Tm (LOC_OS01G60700-cb002),thermal shift delta Tm (LOC_OS01G63280-cb003),thermal shift delta Tm (LOC_OS01G67340-cb003),thermal shift delta Tm (LOC_OS01G70970-cb002),thermal shift delta Tm (LOC_OS02G07810-cb001),thermal shift delta Tm (LOC_OS02G08530-cb003),thermal shift delta Tm (LOC_OS02G14120-cb001),thermal shift delta Tm (LOC_OS02G17970-cb001),thermal shift delta Tm (LOC_OS02G45750-cb003),thermal shift delta Tm (LOC_OS02G54510-cb004),thermal shift delta Tm (LOC_OS03G04050-cb001),thermal shift delta Tm (LOC_OS03G12390-cb001),thermal shift delta Tm (LOC_OS03G27990-cb004),thermal shift delta Tm (LOC_OS03G50450-cb001),thermal shift delta Tm (LOC_OS03G50810-cb003),thermal shift delta Tm (LOC_OS04G35114-cb001),thermal shift delta Tm (LOC_OS04G38480-cb003),thermal shift delta Tm (LOC_OS04G41100-cb001)
COc1cc(OC)cc(N(CCNC(C)C)c2ccc3ncc(-c4cnn(C)c4)nc3c2)c1,1.85 °C,0.09 °C,0.12 °C,0.43 °C,0.07 °C,0.6 °C,-0.54 °C,0.61 °C,2.34 °C,-0.45 °C,1.81 °C,2.46 °C,0.37 °C,0.27 °C,0.3 °C,0.28 °C,0.45 °C,0.74 °C,2.14 °C,0.41 °C
C[C@@H]1CN(CC(=O)Nc2ccc3c(c2)Cc2cccc(-c4cc(=O)cc(N5CCOCC5)o4)c2S3)C[C@H](C)O1,1.01 °C,0.66 °C,0.34 °C,0.3 °C,0 °C,-0.1 °C,0.97 °C,0.73 °C,0.18 °C,0.49 °C,0.27 °C,-0.11 °C,0.02 °C,0.37 °C,-0.04 °C,0.03 °C,0.14 °C,0.37 °C,-0.13 °C,0.23 °C
CCNc1nc(Nc2cc(F)c(C(=O)N3CCOCC3)cc2OC)ncc1C(F)(F)F,0.61 °C,1.21 °C,0.71 °C,0.15 °C,0.32 °C,0.73 °C,-0.04 °C,1.3 °C,0.5 °C,0.54 °C,1.06 °C,0.23 °C,0.41 °C,0.25 °C,0.28 °C,0.95 °C,0.82 °C,1.17 °C,1.15 °C,0.43 °C
CCn1c(=O)c(-c2ccc(-c3cncs3)cc2Cl)cc2cnc(Nc3ccc(N4CCN(C)CC4)cc3)nc21,1.89 °C,1.07 °C,0.86 °C,0.25 °C,1.37 °C,0.17 °C,0.59 °C,0.55 °C,-0.39 °C,0.23 °C,1.17 °C,0.43 °C,0.71 °C,-0.41 °C,0.34 °C,1.1 °C,0.27 °C,0.85 °C,0.15 °C,0.58 °C
C=C(C)[C@@H]1CC[C@]2(C)CC[C@]3(C)[C@H](CC[C@@H]4[C@@]5(C)CC[C@H](O)C(C)(C)[C@@H]5CC[C@]43C)[C@@H]12 [Lupeol],0.67 °C,-0.59 °C,0.65 °C,0.13 °C,0.51 °C,-0.32 °C,1 °C,0.21 °C,-0.18 °C,-0.66 °C,1.07 °C,0.49 °C,0.67 °C,0.01 °C,0.18 °C,0.36 °C,0.4 °C,1.24 °C,3.02 °C,0.47 °C
CCCCCCCCCCCCc1ccc(S(=O)(=O)Nc2nncs2)cc1,2.08 °C,0.81 °C,0.86 °C,0.54 °C,-1.07 °C,0.27 °C,1.33 °C,0.91 °C,-0.22 °C,0.86 °C,-1.65 °C,-0.17 °C,0.7 °C,-0.22 °C,0.29 °C,-0.07 °C,-0.06 °C,0.41 °C,0.58 °C,0.45 °C
COc1cc2nccc(Oc3ccc(NC(=O)Nc4cc(C)on4)c(Cl)c3)c2cc1OC [Tivozanib (AV-951)],1.99 °C,1.29 °C,0.04 °C,1.3 °C,0.1 °C,0.66 °C,0.91 °C,1.02 °C,6.58 °C,0.14 °C,2.56 °C,3.55 °C,0.02 °C,1.3 °C,0.02 °C,-0.03 °C,2.67 °C,3.47 °C,4.03 °C,0.72 °C
Cc1cc(O)c(-c2ccc([C@@H](C)CN)cc2)c2c1[nH]c(=O)c1sccc12 [OTS514 hydrochloride],-0.04 °C,2.08 °C,1.5 °C,0.46 °C,0.86 °C,0.57 °C,0.41 °C,1.3 °C,4.21 °C,1.52 °C,0.87 °C,1.1 °C,0.44 °C,0.55 °C,0.52 °C,0.04 °C,0.85 °C,1.39 °C,1.65 °C,3.58 °C
Cc1cn(-c2cc(NC(=O)c3ccc(C)c(Nc4nccc(-c5cnccn5)n4)c3)cc(C(F)(F)F)c2)cn1 [Radotinib],1.49 °C,1.07 °C,1.39 °C,0.63 °C,0.48 °C,0.3 °C,1.04 °C,0.67 °C,1.36 °C,1.82 °C,0.73 °C,1.99 °C,0.36 °C,0.26 °C,0.23 °C,-0.11 °C,0.14 °C,0.13 °C,1.4 °C,0.41 °C
CN1CCN(CCOc2cc(OC3CCOCC3)c3c(Nc4c(Cl)ccc5c4OCO5)ncnc3c2)CC1 [Saracatinib (AZD0530)],0.72 °C,1.51 °C,1.11 °C,0.03 °C,0.29 °C,0.9 °C,0.55 °C,1.2 °C,8.8 °C,0 °C,2.36 °C,0.77 °C,0.38 °C,2.47 °C,1.15 °C,0.13 °C,3.05 °C,7.08 °C,3.11 °C,0.53 °C
CCn1nc(C2CCN(C(=O)CCO)CC2)nc1-c1cnc(N)c(-c2nnc(C(C)(C)C)o2)n1,0.59 °C,0.91 °C,1.19 °C,1.82 °C,1.55 °C,1.96 °C,1.55 °C,2.73 °C,5.17 °C,1.34 °C,3.05 °C,0.25 °C,0.43 °C,4.97 °C,0.52 °C,0.05 °C,0.89 °C,4.72 °C,2.09 °C,0.3 °C
Cc1c(C(=O)N2CCOc3ccc(-c4ccc(N)nc4)cc3C2)ccc(S(C)(=O)=O)c1F,-0.07 °C,0.34 °C,0.98 °C,0.62 °C,0.21 °C,0.48 °C,-0.03 °C,0.91 °C,0.74 °C,0.12 °C,0.79 °C,0.21 °C,0.5 °C,0.38 °C,0.27 °C,0.12 °C,0.24 °C,0.73 °C,0.22 °C,0.43 °C
N#C/C(=C(/N)Sc1ccc(N)cc1)c1ccccc1C(F)(F)F,0.82 °C,0.59 °C,0.64 °C,-0.09 °C,-0.57 °C,0.23 °C,0.12 °C,0.32 °C,-0.1 °C,0.43 °C,-0.09 °C,0.03 °C,0.54 °C,-0.46 °C,0.47 °C,-0.3 °C,-0.02 °C,0.28 °C,0.37 °C,0.78 °C

# — the supplement of paper PMC9694430
